Assay [1] can be described thus: Primary qHTS for inhibitors of nuclear receptor binding SET domain protein 2 (NSD2) in an isogenic RCH-ACV NSD2 p.E1099K mutant (9B) (AID 1645876). Note: nearly all actives have a fitted effect of over 70% in size. Note: potency is the fitted concentration of half-maximal effect. In general terms: Quantitative high-throughput screening tests each substance at several concentrations.
Assay [2] in a line: Primary qHTS for inhibitors of nuclear receptor binding SET domain protein 2 (NSD2) in an RCH-ACV wild type WT cells (2C) (AID 1645877). Note: nearly all actives have a fitted effect of over 70% in size. Note: potency is the fitted concentration of half-maximal effect.
In assay [3] the target is Rap guanine nucleotide exchange factor 3 (Homo sapiens) (UniProt O95398). Kind of assay: Confirmatory qHTS for antagonist of cAMP-regulated guanine nucleotide exchange factor 3 (EPAC1) (AID 1645880). Note: potency is the fitted concentration of half-maximal effect; nearly all actives have a fitted effect of over 55% in size. Summed up: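 Released BODIPY-GDP fluoresces less than Rap1-bound BODIPY-GDP; the signal is followed at 480/540 nm at 5-min intervals over 30 min, after 5 min at room temperature. Reactions contain 100 nM EPAC1, 250 nM RAP1B-BODIPY-GDP and 50 uM GDP; results are normalized to ATA and DMSO.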
Sequence of Rap guanine nucleotide exchange factor 3 (Homo sapiens) (O95398 whole entry, looked up): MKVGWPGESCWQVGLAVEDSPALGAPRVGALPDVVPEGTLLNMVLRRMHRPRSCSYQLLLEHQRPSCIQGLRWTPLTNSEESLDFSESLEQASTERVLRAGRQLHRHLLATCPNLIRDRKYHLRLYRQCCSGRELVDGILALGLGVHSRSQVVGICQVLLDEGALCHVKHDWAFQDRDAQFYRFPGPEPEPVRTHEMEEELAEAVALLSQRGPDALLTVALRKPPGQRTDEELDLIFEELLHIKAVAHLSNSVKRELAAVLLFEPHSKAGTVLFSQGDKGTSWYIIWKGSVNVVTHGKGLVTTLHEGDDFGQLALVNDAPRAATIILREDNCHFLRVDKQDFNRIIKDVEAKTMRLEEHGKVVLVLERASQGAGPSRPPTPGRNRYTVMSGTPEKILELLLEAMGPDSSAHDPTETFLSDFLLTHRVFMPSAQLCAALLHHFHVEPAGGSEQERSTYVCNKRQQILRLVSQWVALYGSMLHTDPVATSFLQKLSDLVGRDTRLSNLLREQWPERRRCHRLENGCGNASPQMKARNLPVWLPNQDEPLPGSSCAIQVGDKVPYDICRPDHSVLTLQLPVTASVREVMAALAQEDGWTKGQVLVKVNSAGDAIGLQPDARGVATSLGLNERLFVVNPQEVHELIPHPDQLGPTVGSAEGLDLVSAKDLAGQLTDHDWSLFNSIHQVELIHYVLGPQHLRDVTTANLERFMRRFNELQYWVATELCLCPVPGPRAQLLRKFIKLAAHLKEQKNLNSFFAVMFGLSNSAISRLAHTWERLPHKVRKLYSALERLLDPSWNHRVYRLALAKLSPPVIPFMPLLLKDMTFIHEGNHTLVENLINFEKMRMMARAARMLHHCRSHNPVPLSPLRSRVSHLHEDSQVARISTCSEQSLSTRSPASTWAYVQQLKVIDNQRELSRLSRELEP

The target is the same in assay [4]. Kind of assay: Confirmatory qHTS for agonist of cAMP-regulated guanine nucleotide exchange factor 3 (EPAC1) (AID 1645881).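 Note: EPAC1 catalysed release of BODIPY-GDP from Rap1B seen as fluorescence loss; nearly all actives have a fitted effect of over 75% in size.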
Assay [5] has as its target Rap guanine nucleotide exchange factor 4 (Homo sapiens) (UniProt Q8WZA2). The assay can be described thus: Confirmatory qHTS for antagonist of cAMP-regulated guanine nucleotide exchange factor 4 (EPAC2) (AID 1645885). Note: nearly all actives have a fitted effect of over 25% in size. Note: potency is the fitted concentration of half-maximal effect.
Assay [6] addresses Rap guanine nucleotide exchange factor 3 (Homo sapiens) (UniProt O95398). Kind of assay: Counterscreen qHTS for antagonist of cAMP-regulated guanine nucleotide exchange factor 3 (EPAC1) (AID 1645888). Summed up: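 Rap1B–BODIPY-GDP (250 nM) with 50 uM GDP; compounds pin-transferred to 9.74 nM–152 uM final (activator) or from 7.32 nM upwards (inhibitor). Fluorescence Ex/Em 480/540 nm read at 5 and 30 min, then after adding cAMP or buffer, at room temperature.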
(In general: A counterscreen serves to expose hits that act by an unwanted route or on another target.)

Assay [7] concerns the target Rap guanine nucleotide exchange factor 4 (Homo sapiens) (UniProt Q8WZA2). The assay can be described thus: Confirmatory qHTS for agonist of cAMP-regulated guanine nucleotide exchange factor 4 (EPAC2) (AID 1645884).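 Note: nucleotide exchange releases bodipy-GDP from Rap1 and this lowers its fluorescence; nearly all actives have a fitted effect of over 65% in size.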

Structures are written as SMILES. Results filed as inconclusive are left out. Activity calls are given as the source filed them. Calls come from the whole dose curve; as a rule, active = well fitted curve in the direction sought with a large enough effect; inconclusive = small, poorly fitted or top-dose-only effect, or another doubt; inactive = no such curve, though single readings can be large; an effect the other way counts as inactive or inconclusive.

Potency and outcome data for 29 compounds are collected here from PubChem BioAssay (NCATS).

Sequence of Rap guanine nucleotide exchange factor 4 (Homo sapiens) (Q8WZA2 whole entry, looked up): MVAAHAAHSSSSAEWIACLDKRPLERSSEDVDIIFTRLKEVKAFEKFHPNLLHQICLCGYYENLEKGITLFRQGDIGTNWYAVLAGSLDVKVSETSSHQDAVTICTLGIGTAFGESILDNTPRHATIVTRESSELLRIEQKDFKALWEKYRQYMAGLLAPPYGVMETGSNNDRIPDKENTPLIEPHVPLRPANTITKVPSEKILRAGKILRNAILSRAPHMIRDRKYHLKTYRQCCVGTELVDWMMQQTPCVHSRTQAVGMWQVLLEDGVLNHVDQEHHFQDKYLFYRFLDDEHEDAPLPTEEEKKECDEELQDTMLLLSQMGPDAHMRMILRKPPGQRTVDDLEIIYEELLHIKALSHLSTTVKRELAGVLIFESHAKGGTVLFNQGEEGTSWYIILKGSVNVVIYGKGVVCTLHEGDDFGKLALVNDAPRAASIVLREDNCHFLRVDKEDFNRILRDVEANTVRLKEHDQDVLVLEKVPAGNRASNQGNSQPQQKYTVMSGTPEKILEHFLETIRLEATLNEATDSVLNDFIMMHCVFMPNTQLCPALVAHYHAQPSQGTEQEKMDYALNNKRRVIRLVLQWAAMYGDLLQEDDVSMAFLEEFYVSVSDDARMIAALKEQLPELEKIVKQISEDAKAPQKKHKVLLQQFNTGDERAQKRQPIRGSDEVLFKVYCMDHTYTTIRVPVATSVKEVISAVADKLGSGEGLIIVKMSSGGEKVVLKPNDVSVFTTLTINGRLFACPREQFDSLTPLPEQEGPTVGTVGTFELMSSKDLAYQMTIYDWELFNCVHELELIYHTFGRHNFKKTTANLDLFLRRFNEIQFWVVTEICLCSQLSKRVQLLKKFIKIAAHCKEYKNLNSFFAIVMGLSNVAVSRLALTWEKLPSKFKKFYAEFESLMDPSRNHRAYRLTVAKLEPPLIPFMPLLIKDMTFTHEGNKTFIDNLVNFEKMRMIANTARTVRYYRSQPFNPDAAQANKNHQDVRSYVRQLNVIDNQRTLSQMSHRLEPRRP

As to `CCC/C=C/C=C/C1CC(O)C2(O)C(=O)OCC12` (configuration not stated), the Potency entry in assay [1] and in assay [2] was “inactive” each time.

For the compound `O=C(O)CSc1cc(NS(=O)(=O)c2ccc(Br)cc2)c2ccccc2c1O`, the Potency in assay [1] is 7.28 µM (active); in assay [2], 4.09 µM (active); in assay [3], 84.9 µM (active); in assay [5], 47.8 µM (active). For the same compound, the compound was classed as inactive in assay [4] and in assay [6].

As to `C=C1CC2[C@@]3(C)C=CC(=O)C(C)(C)C3=C(O)C(=O)[C@@]2(C)C2(C(=O)OC)C(=O)C(C)OC(=O)[C@@]12C` (some centres not stated), the Potency in assay [2] is 8.93 µM (active).

Turning to `CC(C)C[C@@H]1NC(=O)[C@@H](Cc2ccccc2)NC(=O)C(CCCCCC(=O)C2CO2)NC(=O)[C@@H]2CCCCN2C1=O` (some centres not stated), the Potency in assay [1] was 0.0709 µM (active); in assay [2], 0.0252 µM (active).

For the compound `C=CC(C)(C)c1[nH]c2ccccc2c1C[C@@H]1NC(=O)[C@H](C)NC1=O`, the Potency entry in assay [2] was “inactive”.

On to `C=C1C(=O)OC2C=C(C)CC/C=C(\CO)CC(O)C12` (configuration not stated), for which, in assay [2], the Potency was 20.5 µM (active).

As for `CC(=O)[C@H]1CC[C@H]2[C@@H]3CC=C4C[C@@H](OS(=O)(=O)O)CC[C@]4(C)[C@H]3CC[C@]12C`, the Potency entry in assay [1], in assay [2] and in assay [5] was “inactive” in each case. Moreover, the outcome in assay [4], in assay [7] and in assay [6] was inactive.

Take `CC1CCC/C=C/C(=O)c2c(O)cc(O)cc2CC(=O)O1` (configuration not stated): the values for the Potency in assay [1] and in assay [2] were 2.9 µM (active) and 2.05 µM (active), respectively.

Consider `COc1cc2c(c(OC)c1CC=C(C)C)C[C@H](c1ccc(O)c(CC=C(C)C)c1O)CO2`, for which the Potency result in assay [2] was “inactive”.

On to `CCCCOC(=O)NS(=O)(=O)c1sc(CC(C)C)cc1-c1ccc(Cn2ccnc2)cc1`, for which the figures for the Potency in assay [1] and in assay [2] were 23.5 µM (active) and 20.9 µM (active), respectively.

As to `C[C@@H]1O[C@@H](O[C@H]2[C@@H]3C=CO[C@@H](O[C@@H]4O[C@H](CO)[C@@H](O)[C@H](O)[C@H]4O)[C@@H]3[C@@]3(CO)O[C@@H]23)[C@H](O)[C@H](OC(=O)/C=C/c2ccccc2)[C@H]1O`, the Potency in assay [2] is 5.41 µM (active).

Take `COc1ccc2nc3n[nH]c(C)c3c(NCCOCCO)c2c1`: the Potency in assay [2] is 3.25 µM (active).

With `Cc1ccc(CNc2ncnc3ccc(-c4ccc(CO)o4)cc23)o1`, the results for the Potency in assay [1] and in assay [2] were 2.58 µM (active) and 2.3 µM (active), respectively.

Regarding `CC(=O)O[C@H]1CC2C(COC(=O)CC(C)C)=CO[C@@H](OC(=O)CC(C)C)C2[C@]12CO2` (some centres not stated), the Potency in assay [1] is 7.96 µM (active); in assay [2], 3.55 µM (active).

With `C=C(C(=O)OC[C@H]1O[C@@H](OC(=O)/C=C/c2ccccc2)[C@H](O)[C@@H](O)[C@@H]1O)C(O)CO` (some centres not stated), the Potency in assay [2] is 5.63 µM (active).

Consider `Nc1nc2c(nc(Br)n2[C@@H]2O[C@@H]3COP(=O)(O)O[C@H]3[C@H]2O)c(=O)[nH]1`, for which the Potency result in assay [1] and in assay [2] was “inactive” each time.

As for `C=C(C(=O)OC)[C@@H]1CC=C2C=CC(=O)[C@H](C)[C@@]2(C)C1`, the Potency in assay [2] was 20.5 µM (active).

For `Cc1ccc(-c2ncccn2)c(C(=O)N2C[C@H](COc3ccc(F)cn3)CC[C@H]2C)c1`, the Potency result in assay [1] and in assay [2] was “inactive” in each case.

On to `C=C1/C(=C/C=C2\CCC[C@]3(C)[C@@H]([C@@H](C)OCCC(O)(CC)CC)CC[C@@H]23)C[C@@H](O)C[C@@H]1O`, for which the Potency in assay [2] is 20.5 µM (active).

On to `COc1ccc(CCCN2CCC(COC(c3ccccc3)c3ccccc3)CC2)cc1`, for which the Potency in assay [2] is 16.3 µM (active).

`C#Cc1cccc(Nc2nc3cc(C(=O)O)ccc3c3cncnc23)c1`: the Potency in assay [1] was 4.09 µM (active); in assay [2], 2.58 µM (active).

Turning to `CCN(CC)CCCCCCNc1cc(OC)cc2c(C)ccnc12`, the Potency in assay [2] is 12.9 µM (active).

For the compound `O=C(c1c(F)ccc(NS(=O)(=O)N2CC[C@@H](F)C2)c1F)c1c[nH]c2ncc(-c3cnc(C4CC4)nc3)cc12`, the Potency in assay [1] is 11.8 µM (active); in assay [2] it was 11.6 µM (active).

`C=C1C(=O)OC[C@@H]1C/C=C(\C)CC1CC(C)C(=O)O1` (some centres not stated): the Potency in assay [2] was 23 µM (active).

For `C=C[C@](C)(O)CC[C@H]1C(C)=CC(=O)[C@H]2C(C)(C)CCC[C@]12C`, in assay [2], the Potency was 18.3 µM (active).

Take `C/C(=C\CO[C@@H]1O[C@H](CO[C@H]2OC[C@](O)(CO)[C@H]2O)[C@@H](O)[C@H](O)[C@H]1O)C(C)(C)O`: the Potency result in assay [1] and in assay [2] was “inactive” each time.

With `COc1ccc(CCc2nc3cc(-c4c(C)noc4C)ccc3n2CC(C)N2CCOCC2)cc1Cl` (configuration not stated), the Potency in assay [1] is 2.3 µM (active); in assay [2], 2.58 µM (active).

As to `COc1ccc2c(c1O[C@H]1CCNC1)CCC2`, the Potency entry in assay [1] and in assay [2] was “inactive” in each case.

Take `C[C@@H]1O[C@@H](O[C@H]2[C@H](OC(=O)[C@]34CCC(C)(C)C[C@H]3C3=CCC5[C@@]6(C)C[C@H](O)[C@H](O[C@@H]7O[C@H](C(=O)O)[C@@H](O)[C@H](O)[C@H]7O)[C@@](C)(CO)C6[C@H](O)C[C@@]5(C)[C@]3(C)C[C@H]4O)O[C@@H](CO)[C@@H]2O)[C@H](O)[C@H](O)[C@H]1O[C@@H]1OC[C@@H](O)[C@H](O[C@H]2OC[C@](O)(CO)[C@H]2O)[C@H]1O` (some centres not stated): the Potency in assay [2] is 0.122 µM (active).
